# Reference: PubChem BioAssay AID1159580 (chemical genetic matrix, 2015)
# “And” between values parts separate entries of the source, which are not always exact repeats. Equal entries are not always repeated. Out of some 5,500 compounds screened, about 2,000 (36%) were called active. Not shown: some 18% with an inconclusive outcome. Cut-off read from the data, not from the text of the source: active = normalized growth mostly below about 0.91 (no sharp cut-off); inconclusive = no clear call, values can overlap the other calls; inactive = mostly above about 0.92. This is one part of the list.
# Assay: chemical genetic growth profiling, strain panel (AID 1159580);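 note: tested at 20 µM; growth read once vehicle control cultures reached saturation at 30 °C; 1 = growth at the plate median or of vehicle wells; lower values mean less growth of the strain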
# Conditions: S. cerevisiae deletion strains, growth OD
smiles,measurement,setting,value
CC1=C2C(=CO[C@H](C)[C@H]2C)C(=O)C(C(=O)O)=C1O,normalized growth,"locus YAL021C, strain ccr4, stronger effect = lower value",0.993 (inactive)
same,normalized growth,"locus YAL026C, strain drs2, stronger effect = lower value",0.982 (inactive)
same,normalized growth,"locus YAL030W, strain snc1, stronger effect = lower value",0.977 (inactive)
same,normalized growth,"locus YBL061C, strain skt5, stronger effect = lower value",0.977 (inactive)
same,normalized growth,"locus YBR009C, strain hhf1, stronger effect = lower value",0.975 (inactive)
same,normalized growth,"locus YBR021W, strain FUR4, stronger effect = lower value",0.995 (inactive)
same,normalized growth,"locus YBR023C, strain chs3, stronger effect = lower value",0.97 (inactive)
same,normalized growth,"locus YBR171W, strain sec66, stronger effect = lower value",0.981 (inactive)
same,normalized growth,"locus YBR229C, strain ROT2, stronger effect = lower value",0.978 (inactive)
same,normalized growth,"locus YBR231C, strain swc5, stronger effect = lower value",0.979 (inactive)
same,normalized growth,"locus YBR279W, strain paf1, stronger effect = lower value",0.989 (inactive)
same,normalized growth,"locus YCL011C, strain gbp2, stronger effect = lower value",0.975 (inactive)
same,normalized growth,"locus YCL016C, strain dcc1, stronger effect = lower value",0.967 (inactive)
same,normalized growth,"locus YCL029C, strain bik1, stronger effect = lower value",0.986 (inactive)
same,normalized growth,"locus YCL061C, strain MRC1, stronger effect = lower value",0.967 (inactive)
same,normalized growth,"locus YCL069W, strain vba3, stronger effect = lower value",0.991 (inactive)
same,normalized growth,"locus YCR088W, strain abp1, stronger effect = lower value",0.973 (inactive)
same,normalized growth,"locus YDL005C, strain med2, stronger effect = lower value",0.971 (inactive)
same,normalized growth,"locus YDL035C, strain GPR1, stronger effect = lower value",0.995 (inactive)
same,normalized growth,"locus YDL040C, strain nat1, stronger effect = lower value",0.98 (inactive)
same,normalized growth,"locus YDL074C, strain BRE1, stronger effect = lower value",0.996 (inactive)
same,normalized growth,"locus YDL101C, strain DUN1, stronger effect = lower value",0.989 (inactive)
same,normalized growth,"locus YDL134C, strain PPH21, stronger effect = lower value",0.996 (inactive)
same,normalized growth,"locus YDL185W, strain tfp1, stronger effect = lower value",0.991 (inactive)
same,normalized growth,"locus YDL192W, strain arf1, stronger effect = lower value",0.983 (inactive)
same,normalized growth,"locus YDR001C, strain nth1, stronger effect = lower value",0.98 (inactive)
same,normalized growth,"locus YDR069C, strain doa4, stronger effect = lower value",0.976 (inactive)
same,normalized growth,"locus YDR101C, strain arx1, stronger effect = lower value",0.983 (inactive)
same,normalized growth,"locus YDR137W, strain rgp1, stronger effect = lower value",0.912 (inactive)
same,normalized growth,"locus YDR150W, strain NUM1, stronger effect = lower value",0.981 (inactive)
same,normalized growth,"locus YDR159W, strain sac3, stronger effect = lower value",0.957 (inactive)
same,normalized growth,"locus YDR162C, strain NBP2, stronger effect = lower value",0.978 (inactive)
same,normalized growth,"locus YDR195W, strain ref2",0.969 (inactive)
same,normalized growth,"locus YDR297W, strain sur2, stronger effect = lower value",0.989 (inactive)
same,normalized growth,"locus YDR318W, strain mcm21, stronger effect = lower value",0.989 (inactive)
same,normalized growth,"locus YDR334W, strain swr1, stronger effect = lower value",0.991 (inactive)
same,normalized growth,"locus YDR335W, strain msn5, stronger effect = lower value",0.994 (inactive)
same,normalized growth,"locus YDR388W, stronger effect = lower value",0.979 (inactive)
same,normalized growth,"locus YDR392W, strain spt3, stronger effect = lower value",0.821 (inactive)
same,normalized growth,"locus YDR502C, strain sam2, stronger effect = lower value",0.971 (inactive)
same,normalized growth,"locus YEL003W, strain gim4, stronger effect = lower value",0.988 (inactive)
same,normalized growth,"locus YEL037C, strain rad23, stronger effect = lower value",0.997 (inactive)
same,normalized growth,"locus YEL061C, strain CIN8 (second series), stronger effect = lower value",0.99 (inactive)
same,normalized growth,"locus YEL061C, strain CIN8, stronger effect = lower value",0.979 (inactive)
same,normalized growth,"locus YER015W, strain faa2, stronger effect = lower value",0.98 (inactive)
same,normalized growth,"locus YER016W, strain bim1, stronger effect = lower value",0.976 (inactive)
same,normalized growth,"locus YER110C, stronger effect = lower value",0.985 (inactive)
same,normalized growth,"locus YER111C, strain swi4, stronger effect = lower value",0.983 (inactive)
same,normalized growth,"locus YER155C, strain BEM2 (second series), stronger effect = lower value",0.938 (inactive)
same,normalized growth,"locus YER155C, strain BEM2, stronger effect = lower value",0.982 (inactive)
same,normalized growth,"locus YER167W, strain BCK2, stronger effect = lower value",0.969 (inactive)
same,normalized growth,"locus YFR010W, strain ubp6, stronger effect = lower value",0.991 (inactive)
same,normalized growth,"locus YGL078C, strain dbp3, stronger effect = lower value",0.987 (inactive)
same,normalized growth,"locus YGL086W, strain mad1, stronger effect = lower value",0.96 (inactive)
same,normalized growth,"locus YGL167C, strain pmr1, stronger effect = lower value",0.963 (inactive)
same,normalized growth,"locus YGL173C, strain kem1, stronger effect = lower value",0.983 (inactive)
same,normalized growth,"locus YGL227W, strain vid30, stronger effect = lower value",0.989 (inactive)
same,normalized growth,"locus YGL240W, strain doc1, stronger effect = lower value",0.97 (inactive)
same,normalized growth,"locus YGL248W, strain PDE1, stronger effect = lower value",0.991 (inactive)
same,normalized growth,"locus YGL253W, strain hxk2, stronger effect = lower value",1.01 (inactive)
same,normalized growth,"locus YGR135W, strain pre9, stronger effect = lower value",0.999 (inactive)
same,normalized growth,"locus YGR229C, strain SMI1, stronger effect = lower value",0.989 (inactive)
same,normalized growth,"locus YGR252W, strain gcn5, stronger effect = lower value",1.06 (inactive)
same,normalized growth,"locus YHR013C, strain ard1, stronger effect = lower value",0.94 (inactive)
same,normalized growth,"locus YHR027C, strain rpn1, stronger effect = lower value",0.977 (inactive)
same,normalized growth,"locus YHR030C, strain SLT2, stronger effect = lower value",0.977 (inactive) and 0.85 (active)
same,normalized growth,"locus YHR079C, strain IRE1 (second series), stronger effect = lower value",0.985 (inactive)
same,normalized growth,"locus YHR079C, strain IRE1, stronger effect = lower value",0.794 (active)
same,normalized growth,"locus YHR094C, strain hxt1, stronger effect = lower value",0.975 (inactive)
same,normalized growth,"locus YHR129C, strain ARP1, stronger effect = lower value",0.982 (inactive)
same,normalized growth,"locus YHR142W, strain chs7, stronger effect = lower value",1.01 (inactive)
same,normalized growth,"locus YHR200W, strain rpn10, stronger effect = lower value",0.989 (inactive)
same,normalized growth,"locus YIL066C, strain RNR3, stronger effect = lower value",0.995 (inactive)
same,normalized growth,"locus YIL073C, strain SPO22, stronger effect = lower value",0.993 (inactive)
same,normalized growth,"locus YIL125W, strain kgd1, stronger effect = lower value",0.965 (inactive)
same,normalized growth,"locus YIR030C, strain dcg1, stronger effect = lower value",0.976 (inactive)
same,normalized growth,"locus YJL092W, strain hpr5, stronger effect = lower value",0.989 (inactive)
same,normalized growth,"locus YJL095W, strain BCK1 (second series), stronger effect = lower value",0.974 (inactive)
same,normalized growth,"locus YJL095W, strain BCK1, stronger effect = lower value",0.947 (inactive) and 0.851 (active)
same,normalized growth,"locus YJL115W, strain asf1, stronger effect = lower value",0.987 (inactive)
same,normalized growth,"locus YJL129C, strain trk1, stronger effect = lower value",0.927 (inactive)
same,normalized growth,"locus YJL134W, strain LCB3, stronger effect = lower value",0.975 (inactive)
same,normalized growth,"locus YJL154C, strain vps35, stronger effect = lower value",0.993 (inactive)
same,normalized growth,"locus YJL164C, strain tpk1, stronger effect = lower value",0.974 (inactive)
same,normalized growth,"locus YJL166W, strain qcr8, stronger effect = lower value",0.983 (inactive)
same,normalized growth,"locus YJL168C, strain set2, stronger effect = lower value",0.98 (inactive)
same,normalized growth,"locus YJL187C, strain SWE1 (second series), stronger effect = lower value",0.995 (inactive)
same,normalized growth,"locus YJL187C, strain SWE1, stronger effect = lower value",0.979 (inactive)
same,normalized growth,"locus YJR043C, strain POL32, stronger effect = lower value",1.02 (inactive)
